Paper PMC12280212

target: PPIA (UniProt P62937); assay: cross-linking mass spectrometry; details: DSSO, in cells
Sequence (P62937 whole entry): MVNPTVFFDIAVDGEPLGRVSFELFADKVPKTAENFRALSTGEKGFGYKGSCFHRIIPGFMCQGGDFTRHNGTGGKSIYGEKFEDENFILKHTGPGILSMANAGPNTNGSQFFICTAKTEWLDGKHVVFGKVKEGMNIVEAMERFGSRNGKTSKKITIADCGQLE

Sequence of YWHAB, P31946 (P31946 whole entry): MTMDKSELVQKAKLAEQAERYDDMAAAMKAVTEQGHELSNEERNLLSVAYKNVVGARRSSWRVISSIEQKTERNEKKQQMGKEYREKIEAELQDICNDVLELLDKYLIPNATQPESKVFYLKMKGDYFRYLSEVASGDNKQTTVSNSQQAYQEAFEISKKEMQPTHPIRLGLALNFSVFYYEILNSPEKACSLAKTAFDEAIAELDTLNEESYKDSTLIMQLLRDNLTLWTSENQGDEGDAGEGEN
Sequence of YWHAQ, P27348 (P27348 whole entry): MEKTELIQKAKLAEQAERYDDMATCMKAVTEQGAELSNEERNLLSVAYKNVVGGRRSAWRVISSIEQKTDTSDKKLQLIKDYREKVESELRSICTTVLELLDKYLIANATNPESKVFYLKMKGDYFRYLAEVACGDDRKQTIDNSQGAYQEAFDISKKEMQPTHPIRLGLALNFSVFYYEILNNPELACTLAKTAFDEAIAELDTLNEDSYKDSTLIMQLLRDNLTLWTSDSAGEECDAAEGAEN
Sequence of GAPDH, P04406 (P04406 whole entry): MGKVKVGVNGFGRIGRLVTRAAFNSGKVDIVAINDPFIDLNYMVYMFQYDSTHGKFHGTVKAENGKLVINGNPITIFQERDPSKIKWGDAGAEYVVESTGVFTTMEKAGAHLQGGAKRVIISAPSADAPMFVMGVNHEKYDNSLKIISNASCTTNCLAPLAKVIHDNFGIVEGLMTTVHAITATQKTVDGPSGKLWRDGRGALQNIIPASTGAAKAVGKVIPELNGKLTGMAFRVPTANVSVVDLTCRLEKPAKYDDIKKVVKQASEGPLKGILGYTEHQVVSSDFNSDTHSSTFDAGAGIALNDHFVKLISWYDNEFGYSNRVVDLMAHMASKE
Sequence of ENO1, P06733 (P06733 whole entry): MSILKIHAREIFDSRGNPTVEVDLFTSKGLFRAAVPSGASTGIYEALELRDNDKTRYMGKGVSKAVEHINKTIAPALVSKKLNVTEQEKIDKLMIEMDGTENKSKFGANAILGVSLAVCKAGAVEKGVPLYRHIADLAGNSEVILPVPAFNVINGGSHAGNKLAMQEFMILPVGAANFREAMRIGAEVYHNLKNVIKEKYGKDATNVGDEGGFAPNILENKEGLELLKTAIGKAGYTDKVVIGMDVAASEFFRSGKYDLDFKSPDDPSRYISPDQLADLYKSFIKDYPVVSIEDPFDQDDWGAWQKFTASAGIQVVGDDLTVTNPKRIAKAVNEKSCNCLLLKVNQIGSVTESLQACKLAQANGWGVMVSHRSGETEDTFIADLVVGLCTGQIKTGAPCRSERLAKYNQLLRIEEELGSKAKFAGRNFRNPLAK

For GAPDH, P04406, which cross-linked residues is on record?
Its cross-linked residues is “K251 - K76”.

How did the cross-linked residues turn out when VIM, P08670 was run?
Its cross-linked residues is “K445 - K76”.

Which cross-linked residues does the source give for ENO1, P06733 here?
Its cross-linked residues is “K256 - K82”.

target: RRBP1 (UniProt Q9P2E9); assay: cross-linking mass spectrometry; details: DSSO, in cells

For RPL10A, P62906, which cross-linked residues is on record?
Its cross-linked residues is “K130 - K261”.

With RPL11, P62913 as the substance, how does the cross-linked residues read?
The cross-linked residues was “K67 - K270”.

With SEC61B, P60468 as the substance, how does the cross-linked residues read?
Its cross-linked residues is “K20 - K261”.

Which cross-linked residues does the source give for RPL31, P62899 here?
The cross-linked residues was “K91 - K261”.

How did the cross-linked residues turn out when LRRC59, Q96AG4 was run?
Its cross-linked residues is “K180 - K261”.

target: YWHAZ (UniProt P63104); assay: cross-linking mass spectrometry; details: DSSO, in cells

For YWHAB, P31946, which cross-linked residues is on record?
The cross-linked residues was “K11 - K85”.

How did the cross-linked residues turn out when S100A6, P06703 was run?
Its cross-linked residues is “K26 - K157”.

YWHAQ, P27348 was tested. Which cross-linked residues did it give?
Its cross-linked residues is “K9 - K85”.
